# Test results published in PubChem BioAssay (NCATS).
# “And” between values parts separate entries of the source, which are not always exact repeats. Equal values may be shown once. Results filed as inconclusive are left out. A number with no mark means an inactive call. The source made the active and inactive calls. The call rests on the fitted dose curve; in most records, active means well fitted inhibition curve with a large enough effect; inconclusive means small, poorly fitted or top-dose-only effect; inactive means flat fitted curve, though single readings scatter.
# Tests used:
# [1] = Drug repurposing screens with cells derived from glioblastoma tumor samples (AID 1345199); settings: GBM patient neurospheres viability, ATP luminescence, 48 h; further: nearly all actives have a fitted effect of over 40% in size
# Summary of the method: (§1)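 Primary testing used CD133+ neurospheres from four GBM patients, seven concentrations, 48 h exposure and ATP-based viability; confirmation added three slower-growing patient lines.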
# [2] = tested on: astro; test: as above; settings: viability, ATP luminescence, 48 h; series mostly up to 45.9 µM
# Summary of the method: as §1
# [3] = at 20 µM (top of the series), tumour line C
# [4] = at 21.2 µM (top of the series), tumour line B
# [5] = at 21.2 µM (top of the series), tumour line D
# [6] = at 21.3 µM (top of the series), tumour line A
# [7] = at 45.9 µM (top of the series), tumour line B
# [8] = at 45.9 µM (top of the series), tumour line D
# [9] = at 46 µM (top of the series), tumour line A
# [10] = at 46.1 µM (top of the series), tumour line C
# On the % scale 0 is the no-effect control and ±100 the full control effect; potency means the concentration at half of the fitted maximal effect.
smiles,measurement,setting,value
COc1ccc([C@@H]2CC(=O)c3c(O)cc(O[C@@H]4O[C@H](CO[C@@H]5O[C@@H](C)[C@H](O)[C@@H](O)[C@H]5O)[C@@H](O)[C@H](O)[C@H]4O)cc3O2)cc1O,"activity, negative = cell killing",[1]; [3],-7.12%
same,"activity, negative = cell killing",[1]; [4],-4.88%
same,"activity, negative = cell killing",[1]; [5],-12.7%
same,"activity, negative = cell killing",[1]; [6],-11.4%
O=C1NC(=O)[C@H]2[C@@H]1[C@@H]1C=C[C@H]2C1,"activity, negative = cell killing",[1]; [7],-11.5%
same,"activity, negative = cell killing",[1]; [8],-1.45%
same,"activity, negative = cell killing",[1]; [9],-23%
same,"activity, negative = cell killing",[1]; [10],-6.43%
same,Potency,[2],inactive
CN(C)CCOc1ccc(/C(=C(/CCCl)c2ccccc2)c2ccccc2)cc1,"activity, negative = cell killing",[1]; [10],-18.9%
same,Potency,[1]; tumour line A,8.91 µM (active)
same,Potency,[1]; tumour line D,12.6 µM (active)
CC1(C)S[C@@H]2[C@H](N3C(=O)C(c4ccccc4)NC3(C)C)C(=O)N2[C@H]1C(=O)O (some centres not stated),"activity, negative = cell killing",[1]; [7],-8.88%
same,"activity, negative = cell killing",[1]; [8],-1.4%
same,"activity, negative = cell killing",[1]; [9],-5.42%
same,"activity, negative = cell killing",[1]; [10],-5.2%
same,Potency,[2],inactive
CCCCCCCCCCCCCCCC(=O)OC[C@H](COP(=O)([O-])OCC[N+](C)(C)C)OC(=O)CCCCCCCCCCCCCCC,"activity, negative = cell killing",[1]; [7],-12.1%
same,"activity, negative = cell killing",[1]; [8],-1.49%
same,"activity, negative = cell killing",[1]; [9],-32.2%
same,"activity, negative = cell killing",[1]; [10],-17.2%
same,Potency,[2],inactive
NC(=O)CC[C@@H]1NC(=O)[C@H](Cc2ccccc2)NC(=O)[C@H](Cc2ccc(O)cc2)NC(=O)[C@@H](N)CSSC[C@@H](C(=O)N2CCC[C@H]2C(=O)N[C@@H](CCCN=C(N)N)C(=O)NCC(N)=O)NC(=O)[C@H](CC(N)=O)NC1=O,"activity, negative = cell killing",[1]; [7],-4.7% and -11.9%
same,"activity, negative = cell killing",[1]; [8],-8.98% and -1.09%
same,"activity, negative = cell killing",[1]; [9],-23.2%
same,"activity, negative = cell killing",[1]; [10],9.23% and 16.1%
same,Potency,[2],inactive
CC1C(=O)CC2C3(C)CCC2(C(C)C(=O)O)C(=O)C13 (configuration not stated),"activity, negative = cell killing",[1]; [7],-19.4%
same,"activity, negative = cell killing",[1]; [8],8.38%
same,"activity, negative = cell killing",[1]; [9],-22.7%
same,"activity, negative = cell killing",[1]; [10],-6.43%
same,Potency,[2],inactive
O=C(O)c1ccc(NC(=O)[C@H](Cc2ccc(O)cc2)NC(=O)c2ccccc2)cc1,"activity, negative = cell killing",[1]; [7],-3.63%
same,"activity, negative = cell killing",[1]; [8],-4.5%
same,"activity, negative = cell killing",[1]; [9],-23.1%
same,"activity, negative = cell killing",[1]; [10],-6.93%
same,Potency,[2],inactive
CC[C@@H](C)[C@H](N)C(=O)O,"activity, negative = cell killing",[1]; [7],-5.93%
same,"activity, negative = cell killing",[1]; [8],-17.3%
same,"activity, negative = cell killing",[1]; [9],-37.7%
same,"activity, negative = cell killing",[1]; [10],-13.6%
same,Potency,[2],inactive
CC(C)[C@@H](N)C(=O)O,"activity, negative = cell killing",[1]; [7],-4.72%
same,"activity, negative = cell killing",[1]; [8],-10.1%
same,"activity, negative = cell killing",[1]; [9],-15.5%
same,"activity, negative = cell killing",[1]; [10],-0.187%
same,Potency,[2],inactive
CO[C@H]1C=CO[C@@]2(C)Oc3c(C)c(O)c4c(O)c(cc(O)c4c3C2=O)NC(=O)/C(C)=C\C=C/[C@H](C)[C@H](O)[C@@H](C)[C@@H](O)[C@@H](C)[C@H](OC(C)=O)[C@@H]1C,"activity, negative = cell killing",[1]; [7],-13.5%
same,"activity, negative = cell killing",[1]; [8],-5.36%
same,"activity, negative = cell killing",[1]; [9],-17.1%
same,"activity, negative = cell killing",[1]; [10],-2.25%
same,Potency,[2],inactive
O=C1[O][Bi][O]c2ccccc21,"activity, negative = cell killing",[1]; [7],-16%
same,"activity, negative = cell killing",[1]; [8],-27.4%
same,"activity, negative = cell killing",[1]; [9],-26.1%
same,"activity, negative = cell killing",[1]; [10],-6.82%
same,Potency,[2],inactive
CC(C)C[C@H](NC(=O)[C@@H](COC(C)(C)C)NC(=O)[C@H](Cc1ccc(O)cc1)NC(=O)[C@H](CO)NC(=O)[C@H](Cc1c[nH]c2ccccc12)NC(=O)[C@H](Cc1cnc[nH]1)NC(=O)[C@@H]1CCC(=O)N1)C(=O)N[C@@H](CCCN=C(N)N)C(=O)N1CCC[C@H]1C(=O)NNC(N)=O,"activity, negative = cell killing",[1]; [7],-16.4% and -7.35%
same,"activity, negative = cell killing",[1]; [8],-27.1% and -14%
same,"activity, negative = cell killing",[1]; [9],-28.3% and -17.4%
same,"activity, negative = cell killing",[1]; [10],-8.14% and 8.02%
same,Potency,[2],inactive
c1ccc2cc(C3=NCCN3)ccc2c1,"activity, negative = cell killing",[1]; [7],-16.9%
same,"activity, negative = cell killing",[1]; [8],-20.8%
same,"activity, negative = cell killing",[1]; [10],-24%
same,Potency,[1]; tumour line A,11.2 µM (active)
same,Potency,[2],inactive
O=P(O)(O)CP(=O)(O)O,"activity, negative = cell killing",[1]; [7],-7.32%
same,"activity, negative = cell killing",[1]; [8],-1.92%
same,"activity, negative = cell killing",[1]; [9],-22%
same,"activity, negative = cell killing",[1]; [10],-17.6%
same,Potency,[2],inactive
CO[C@H]1C[C@H](O[C@H]2[C@H](C)[C@@H](O[C@@H]3O[C@H](C)C[C@H](N(C)C)[C@H]3O)[C@@H](C)C[C@]3(CO3)C(=O)[C@H](C)[C@@H](O)[C@@H](C)[C@@H](C)OC(=O)[C@@H]2C)O[C@@H](C)[C@@H]1O,"activity, negative = cell killing",[1]; [3],-8.16%
same,"activity, negative = cell killing",[1]; [4],-0.194%
same,"activity, negative = cell killing",[1]; [5],-29.4%
same,"activity, negative = cell killing",[1]; [6],-24%
same,Potency,[2],inactive
